Screens as filed in PubChem.
AMA1-RON2 inh – AMA1-RON2 (P. falciparum) interaction inhibition; AlphaScreen AMA1-biotinylated RON2 peptide binding; Potency, µM (doses to about 58.2 µM), without a hit: top-dose activity change, negative = inhibition, usual class: inhibitors; 360,000 tested, 0.2% active;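 note: 0% = vehicle wells and -100% = peptide control; nearly all actives have a fitted effect of over 45% in size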
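AMA1 (3D7) with his tag at 25 nM final met compounds first, then biotinylated RON2 peptide at 25 nM; detection used donor plus acceptor beads, 10 µg/mL apiece, read by AlphaScreen after 30 min at room temperature.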
Pf growth 48h – inhibits P. falciparum growth in the first generation, 48 h; P. falciparum luciferase growth in erythrocytes, 48 h; Potency, µM (titrated, usually from 28.7 µM), inactives show at the top dose activity change, negative = inhibition, actives largely listed as inhibitors; 310,000 tested, 5.9% active; AID 504832
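Here the parasites carry a stable luciferase gene and grow inside erythrocytes in Albumax-based RPMI medium with compound for one erythrocytic cycle. Activity is scored as loss of luminescent signal.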
VACV Venus inh – inhibitors of vaccinia virus (Venus reporter); Vaccinia virus Venus reporter expression, fluorescence; Potency, µM (titrated, usually from 36.5 µM), for inactives: at the highest dose activity change, negative = inhibition, most hits filed as inhibitors; 330,000 tested, 0.46% active; calls by dose curve; tested in A549 cells; note: nearly all actives have a fitted effect of over 30% in size
VACV mCherry inh – inhibitors of vaccinia virus infection (mCherry reporter signal). AID 720579. Potency, µM (highest dose often 36.5 µM), for inactives: top-dose activity change, negative = inhibition, hits mostly inhibitors. 310,000 tested, 0.63% active. Vaccinia virus mCherry reporter infection, fluorescence; calls by dose curve; tested in A549 cells; note: nearly all actives have a fitted effect of over 35% in size
Pf growth 96h – P. falciparum growth inhibition at 96 hours. P. falciparum luciferase reporter growth, 96 h. 320,000 tested, 6.9% active. AID 504834. Potency, µM (top dose mostly 28.7 µM), without a hit: top-dose activity change, negative = inhibition, actives largely listed as inhibitors
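P. falciparum expressing integrated firefly luciferase grown in erythrocytes (2% hematocrit, 0.05% parasitemia final) with compounds for 96 hours at 37 C, 5% CO2. Growth inhibition read as loss of luminescence after adding luciferase detection reagent.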
* = called active by the depositor; i = inactive; ? = inconclusive; · = no result shown. An excerpt weighted towards active compounds, which were near 8.7% of everything screened. Unless noted, calls come from the whole dose curve; as a rule, active = well fitted curve in the direction sought with a large enough effect; inconclusive = small, poorly fitted or top-dose-only effect, or another doubt; inactive = no such curve, though single readings can be large; an effect the other way counts as inactive or inconclusive. Unless noted, % is set by controls: 0 for no effect and ±100 for the full control effect; potency is the fitted concentration of half-maximal effect.

SMILES	AMA1-RON2 inh	Pf growth 48h	VACV Venus inh	VACV mCherry inh	Pf growth 96h
Cc1ccccc1OCCC(=O)N(CC(C)C)c1c(N)n(Cc2ccccc2)c(=O)[nH]c1=O	16.7%	11.7µM*	·	·	?
CCOc1ccc(CC(=O)Nc2sc(Cc3ccccc3)cc2C(N)=O)cc1OCC	-5.2%	·	·	·	11.7µM*
COc1cc(/C=C(\C#N)C(=O)NCC2CCCO2)ccc1OCC(=O)O (stereo not drawn)	14.2%	34.6%	-12.0%	-21.0%	2.33µM*
CN1CCN(C(c2ccc(C(F)(F)F)cc2)c2cc(Cl)c3cccnc3c2O)CC1 (stereo not drawn)	·	?	·	·	3.7µM*
C/C=C\C(=O)Nc1cccc(C2=NOC3(C2)C[C@@H](C(N)=O)N(C(=O)CC(c2ccccc2)c2ccccc2)C3)c1 (stereo partly drawn)	-3.1%	10.4µM*	?	?	13.1µM*
Cc1ccc2scc(N3CCc4ccccc4C3)c(=O)c2c1	·	·	-15.7%	-21.6%	·
COc1ccc(C(=O)c2ccc(OC)c(OC)c2)cc1OC	-13.5%	-8.1%	·	·	24.4%
CC(C)CN(C(=O)CCCc1nc2ccccc2c(=O)[nH]1)c1c(N)n(Cc2ccccc2)c(=O)[nH]c1=O	2.9%	24.3%	-9.7%	-11.4%	-7.6%
COc1ccc(-c2c([C@H]3[C@H]4C=CC[C@@H](C)[C@@H]4C(=O)N3Cc3ccccc3)ccc3ccccc23)cc1	-18.4%	7.38µM*	?	?	9.28µM*
C#CCOCCOCCOCCNc1nc(N2CCN(C(=O)[C@H](CCC(=O)O)n3cc(C(N)[C@H](C)CC)nn3)CC2)nc(N2CCN(C(=O)[C@H](Cc3cc4ccccc4[nH]3)n3cc(C(N)[C@H](C)CC)nn3)CC2)n1 (stereo partly drawn)	·	-11.0%	·	·	-15.7%
COc1cc(NC(=O)NCCn2nnc3cc(S(=O)(=O)N(C)C)ccc32)cc(OC)c1	·	·	1.1%	9.7%	·
Cc1cccc(C)c1NC(=O)CSc1nc2ncccc2o1	·	·	-4.9%	1.6%	·
Cc1ccc(NC(=O)c2cccc(S(=O)(=O)N(C)c3ccccc3)c2)cc1S(=O)(=O)N1CCOCC1	-21.0%	?	-28.3%	?	11.7µM*
CCC(=O)Nc1cc(-c2nn(C)c(=O)c3ccccc23)ccc1N1CCOCC1	11.2%	·	-1.9%	i	?
CCCCSc1nc(CCC)cc(=O)[nH]1	1.9%	21.6%	·	·	-9.5%
CCCCn1c(-c2ccc(C(C)(C)C)cc2)nc2cc3[nH]c(=O)c(C(C)C)nc3cc21	44.6%	?	?	10µM*	4.65µM*
CCOP(=O)(OCC)C(NS(=O)(=O)c1ccccc1)C(Cl)(Cl)Cl (stereo not drawn)	5.4%	-11.4%	-3.2%	-5.5%	40.9%
COCCNC(=O)CSc1nc2ccccc2nc1Cc1ccc(C)cc1	·	·	-1.3%	-5.8%	·
CCN(CC)CCCNC(=O)CSc1nc(-c2cccs2)cc(C(F)(F)F)n1	5.6%	-8.3%	-1.3%	4.8%	?
CCN(CC)S(=O)(=O)c1ccc2oc(C(=O)NCC3COc4ccccc4O3)c(C)c2c1 (stereo not drawn)	-15.8%	10.4µM*	·	·	?
C/C=C(\C)C(=O)OC1[C@H](OC(C)=O)C2(CO)C(CC1(C)C)C1=CCC3C4(C)CCC(O[C@@H]5O[C@H](C(=O)O)[C@@H](O[C@@H]6O[C@H](CO)[C@@H](O)[C@H](O)[C@H]6O)[C@H](O)[C@H]5O[C@H]5O[C@H](CO)[C@@H](O)[C@H](O)[C@H]5O)[C@](C)(CO)C4CCC3(C)[C@]1(C)C[C@H]2O (stereo partly drawn)	-5.2%	·	?	?	·
CN1/C(=C\C(=O)C[n+]2cccc(C(N)=O)c2)C(C)(C)c2ccccc21	-13.0%	?	-4.1%	-28.3%	?
COc1ccc(-c2cc(C(F)(F)F)nc(SCCC(=O)Nc3ccc(O)cc3)n2)cc1	·	·	-7.5%	-2.6%	·
CC(=O)OC(C)(C)/C=C/C(=O)C(C)(O)C1C(O)CC2(C)C3CC=C4C(CC(O)C(=O)C4(C)C)C3(C)C(=O)CC12C (stereo not drawn)	5.8%	·	39.8µM*	?	·
C/C(CCN1CCCCc2nc(C)c(C)cc21)=N\O[C@@H](C)CN1CCCCc2nc(C)c(C)cc21	·	13.1µM*	·	·	11.7µM*
SMILES	AMA1-RON2 inh	Pf growth 48h	VACV Venus inh	VACV mCherry inh	Pf growth 96h
CCOC(=O)C1=C(Cc2ccc(OC)cc2)C(=O)c2ccccc2C1=O	?	4.65µM*	i	i	·
CC(Sc1nc2cc([N+](=O)[O-])ccc2n1-c1ccc(F)cc1)C(=O)NCc1ccc2c(c1)OCO2 (stereo not drawn)	8.0%	?	-9.6%	-2.7%	1.65µM*
OC[C@H]1O[C@@](CO)(O[C@H]2O[C@H](CO)[C@@H](O)[C@H](O)[C@H]2O)[C@@H](O)[C@@H]1O	·	-5.0%	·	·	-12.7%
CC(=NNC(=O)c1ccncc1)c1ccccc1O	62.7%	·	?	1.12µM*	·
O=C(CCl)Nc1ccc(-c2ccccc2)cc1	-1.2%	?	·	·	13.1µM*
O=C(COc1c(Br)cc(Br)c2cccnc12)N1CCCCC1	44.6%	16.4%	-14.4%	-12.8%	11.5%
C=CCN(CC=C)C(=S)NC(=O)Cc1cccc2ccccc12	28.1%	?	-9.8%	-3.7%	4.15µM*
Cc1ccc2cc(C(c3nnnn3Cc3ccccc3)N3CCN(c4ccccc4)CC3)c(=O)[nH]c2c1 (stereo not drawn)	-24.3%	5.86µM*	·	·	7.9%
Cc1ccc(Cl)cc1N1CCN(C(=O)COc2cc(=O)n(C)c3ccccc23)CC1	·	·	-16.8%	-1.7%	·
CC(C)NS(=O)(=O)c1cc(F)ccc1CN1C(=O)c2cccnc2C1=O	0.0%	-8.6%	·	·	2.08µM*
CCCn1nnc(NC(=O)c2ccc(OCC)c(Cl)c2)n1	6.0%	13.1µM*	-7.9%	-16.3%	19.6%
O=[N+]([O-])c1cccc(-c2ccc(/C=N/Nc3nc(N4CCCCC4)nc(N4CCCCC4)n3)o2)c1	-6.2%	2.33µM*	1.3%	-12.8%	11.1%
Cc1ccc(CNC(=O)c2cc(Sc3ccc(F)cc3F)nc3ccccc23)cc1	·	·	-15.3%	-15.3%	·
CC(C)(C)n1nnnc1C(c1cc2cc3c(cc2[nH]c1=O)OCO3)N1CCN(c2ccccc2)CC1 (stereo not drawn)	1.3%	1.65µM*	-12.9%	-13.9%	-20.7%
Cc1ccc(C)c(N2CCN(C(=O)c3cc4c(=O)n(Cc5cccs5)ccc4nc3C)CC2)c1	·	·	-16.6%	-5.3%	·
COc1ccc(CNC(=O)CN(c2ccccc2OC)S(=O)(=O)c2ccc(C)cc2)cc1	·	·	-14.6%	?	·
Cn1nc(-c2cccnc2)nc2c(=O)n(C)c(=O)nc1-2	·	·	2.51µM*	3.16µM*	·
COc1ccc(NC(=O)C2CCC(CNS(=O)(=O)c3cccs3)CC2)cc1OC (stereo not drawn)	-1.2%	?	-8.1%	-13.1%	-19.7%
O=C(CCc1ccccc1)NC(NC(=S)Nc1cccc(Cl)c1)C(Cl)(Cl)Cl (stereo not drawn)	1.3%	?	-16.5%	-5.6%	9.28µM*
O=C(N/N=C/c1cc([N+](=O)[O-])ccc1O)c1cccc2cc[nH]c12	44.9%	?	·	·	3.7µM*
Cc1cc(C)cc(-n2c(SC(C)C(=O)NCc3ccc4c(c3)OCO4)nc3ccccc3c2=O)c1 (stereo not drawn)	-18.2%	13.1µM*	-10.9%	-8.0%	0.0%
COc1ccccc1NC(=O)CSc1ccc(-c2sc(C)nc2C)nn1	·	·	-12.1%	-6.8%	·
